# Columns and labels:
# Test in all cases: DAPPL (digital affinity profiling via proximity ligation, sequencing); 10 mM Tris-HCl pH 7.5, 50 mM NaCl, 1 mM DTT, 4% glycerol, room temperature, 30 min; GST-TFs on glutathione beads, 16-mer random dsDNA library, 0.1% formaldehyde crosslink after washing; high values mean tight binding
# FLI1 = target: T1, FLI1 (Homo sapiens, UniProt Q01543 1-452); settings: protein: recombinant; tags: N-terminal GST; dsDNA, one strand shown
# T1 sequence: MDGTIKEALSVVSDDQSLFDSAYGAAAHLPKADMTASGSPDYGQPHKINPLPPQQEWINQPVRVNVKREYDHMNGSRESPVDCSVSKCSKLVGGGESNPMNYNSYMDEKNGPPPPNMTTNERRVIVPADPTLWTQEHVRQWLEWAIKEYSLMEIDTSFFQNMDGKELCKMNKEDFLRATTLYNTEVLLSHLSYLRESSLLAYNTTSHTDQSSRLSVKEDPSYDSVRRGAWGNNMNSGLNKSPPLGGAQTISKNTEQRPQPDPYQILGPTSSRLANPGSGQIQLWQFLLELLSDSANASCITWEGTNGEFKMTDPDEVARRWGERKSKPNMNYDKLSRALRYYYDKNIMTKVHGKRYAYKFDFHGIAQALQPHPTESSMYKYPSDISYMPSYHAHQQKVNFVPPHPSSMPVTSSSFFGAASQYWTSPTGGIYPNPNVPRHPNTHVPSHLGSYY
# How it was run: (§1)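 In yeast, human transcription factors were expressed with a GST fusion, then pulled down on glutathione beads and given DNA barcodes. Pooled with a tag-only sample, they were exposed to 200 nmole of a 16-mer random double-stranded DNA library (Tris/NaCl/DTT/glycerol buffer, room temperature, 30 min), washed, crosslinked with 0.1% formaldehyde, proximity-ligated using BsaI/T4 ligase for 1 h at 37 °C, PCR-amplified and read on an Illumina NextSeq500. Each hexamer's frequency of reads for a factor, divided by the matching frequency for the tag-only sample, gives the binding signal.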
# ELK1 = target: T2, ELK1 (Homo sapiens, UniProt P19419 1-428); settings: protein: recombinant; tags: N-terminal GST; dsDNA, one strand shown
# T2 sequence: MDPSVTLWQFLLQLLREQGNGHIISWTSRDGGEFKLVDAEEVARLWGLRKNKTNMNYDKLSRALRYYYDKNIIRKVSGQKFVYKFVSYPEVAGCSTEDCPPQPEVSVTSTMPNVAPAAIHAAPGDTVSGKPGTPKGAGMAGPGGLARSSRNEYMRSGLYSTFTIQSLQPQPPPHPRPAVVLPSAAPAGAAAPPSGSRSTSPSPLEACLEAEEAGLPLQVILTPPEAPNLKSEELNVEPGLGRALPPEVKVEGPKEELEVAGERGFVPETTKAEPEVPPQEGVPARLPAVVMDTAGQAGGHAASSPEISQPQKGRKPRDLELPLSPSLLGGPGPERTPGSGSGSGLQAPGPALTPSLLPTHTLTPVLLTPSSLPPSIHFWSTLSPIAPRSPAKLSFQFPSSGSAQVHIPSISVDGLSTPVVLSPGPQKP
# How it was run: as §1
# GABPA = target: T3, GABPA (Homo sapiens, UniProt Q06546 1-454); settings: protein: recombinant; tags: N-terminal GST; dsDNA, one strand shown
# T3 sequence: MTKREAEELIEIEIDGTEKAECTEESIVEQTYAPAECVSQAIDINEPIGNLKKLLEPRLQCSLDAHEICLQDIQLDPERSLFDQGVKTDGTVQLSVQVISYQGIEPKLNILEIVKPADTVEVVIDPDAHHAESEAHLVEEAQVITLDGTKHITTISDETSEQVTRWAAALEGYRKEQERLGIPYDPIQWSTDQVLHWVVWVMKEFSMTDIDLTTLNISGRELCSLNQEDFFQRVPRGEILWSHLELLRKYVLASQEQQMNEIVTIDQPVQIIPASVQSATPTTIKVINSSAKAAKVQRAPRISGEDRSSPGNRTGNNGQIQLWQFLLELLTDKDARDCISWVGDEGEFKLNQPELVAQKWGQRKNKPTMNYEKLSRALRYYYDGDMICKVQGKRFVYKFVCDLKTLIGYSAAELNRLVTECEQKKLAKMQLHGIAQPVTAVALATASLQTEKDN
# How it was run: as §1
# ERG = target: T4, ERG (Homo sapiens, UniProt P11308 1-479); settings: protein: recombinant; tags: N-terminal GST; dsDNA, one strand shown
# T4 sequence: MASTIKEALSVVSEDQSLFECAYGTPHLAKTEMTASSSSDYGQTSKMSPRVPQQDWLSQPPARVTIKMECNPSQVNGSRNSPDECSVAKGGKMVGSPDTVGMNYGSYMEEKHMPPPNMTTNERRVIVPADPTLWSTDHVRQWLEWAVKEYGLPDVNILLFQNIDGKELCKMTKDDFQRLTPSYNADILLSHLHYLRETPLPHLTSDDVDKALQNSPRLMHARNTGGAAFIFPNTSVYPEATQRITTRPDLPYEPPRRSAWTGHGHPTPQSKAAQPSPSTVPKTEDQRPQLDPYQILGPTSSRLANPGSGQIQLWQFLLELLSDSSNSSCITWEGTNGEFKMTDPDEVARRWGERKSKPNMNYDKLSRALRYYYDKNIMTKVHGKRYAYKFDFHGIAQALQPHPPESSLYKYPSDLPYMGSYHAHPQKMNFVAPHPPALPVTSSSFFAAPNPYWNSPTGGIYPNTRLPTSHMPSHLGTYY
# How it was run: as §1
# ELF1 = ELF1 (Homo sapiens, UniProt P32519 1-619); settings: protein: recombinant; tags: N-terminal GST; dsDNA, one strand shown
# How it was run: as §1
# EHF = target: T5, EHF (Homo sapiens, UniProt Q9NZC4 1-300); settings: protein: recombinant; tags: N-terminal GST; dsDNA, one strand shown
# T5 sequence: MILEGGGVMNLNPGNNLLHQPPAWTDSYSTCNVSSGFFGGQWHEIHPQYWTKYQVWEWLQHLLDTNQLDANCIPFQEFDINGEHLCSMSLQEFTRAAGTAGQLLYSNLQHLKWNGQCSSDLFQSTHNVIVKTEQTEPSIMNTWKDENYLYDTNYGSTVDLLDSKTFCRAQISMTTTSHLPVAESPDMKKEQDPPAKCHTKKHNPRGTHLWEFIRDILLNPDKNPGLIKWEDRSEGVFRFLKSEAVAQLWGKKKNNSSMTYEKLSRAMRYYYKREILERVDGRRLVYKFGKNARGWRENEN
# How it was run: as §1
# SPI1 = SPI1 (Homo sapiens, UniProt P17947 1-270); settings: protein: recombinant; tags: N-terminal GST; dsDNA, one strand shown
# How it was run: as §1
# SPIB = SPIB (Homo sapiens, UniProt Q01892 1-262); settings: protein: recombinant; tags: N-terminal GST; dsDNA, one strand shown
# How it was run: as §1
# ELK3 = target: T6, ELK3 (Homo sapiens, UniProt P41970 1-407); settings: protein: recombinant; tags: N-terminal GST; dsDNA, one strand shown
# T6 sequence: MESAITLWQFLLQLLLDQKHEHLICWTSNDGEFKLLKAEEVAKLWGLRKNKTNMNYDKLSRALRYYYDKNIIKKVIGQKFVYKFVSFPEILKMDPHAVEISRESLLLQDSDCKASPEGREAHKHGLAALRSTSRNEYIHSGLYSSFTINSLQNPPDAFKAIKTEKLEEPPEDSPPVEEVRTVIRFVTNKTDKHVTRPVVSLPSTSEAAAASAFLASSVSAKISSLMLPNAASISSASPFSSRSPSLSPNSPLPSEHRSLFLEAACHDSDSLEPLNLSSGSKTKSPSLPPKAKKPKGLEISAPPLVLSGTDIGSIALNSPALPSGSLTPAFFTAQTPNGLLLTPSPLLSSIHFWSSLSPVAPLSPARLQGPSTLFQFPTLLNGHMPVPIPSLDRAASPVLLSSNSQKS
# How it was run: as §1
# FEV = target: T7, FEV (Homo sapiens, UniProt Q99581 1-238); settings: protein: recombinant; tags: N-terminal GST; dsDNA, one strand shown
# T7 sequence: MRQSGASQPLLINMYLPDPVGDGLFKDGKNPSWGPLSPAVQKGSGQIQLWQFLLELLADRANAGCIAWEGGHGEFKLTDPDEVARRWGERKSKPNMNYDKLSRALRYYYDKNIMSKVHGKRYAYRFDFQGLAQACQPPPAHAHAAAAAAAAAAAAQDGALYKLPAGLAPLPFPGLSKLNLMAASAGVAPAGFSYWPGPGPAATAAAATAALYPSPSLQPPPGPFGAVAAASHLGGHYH
# How it was run: as §1
# ETV5 = ETV5 (Homo sapiens, UniProt P41161 1-510); settings: protein: recombinant; tags: N-terminal GST; dsDNA, one strand shown
# How it was run: as §1
# HSF1 = HSF1 (Homo sapiens, UniProt Q00613 1-529); settings: protein: recombinant; tags: N-terminal GST; chain copies: 3; dsDNA, one strand shown
# How it was run: as §1
# SPIC = target: T8, SPIC (Homo sapiens, UniProt Q8N5J4 1-248); settings: protein: recombinant; tags: N-terminal GST; dsDNA, one strand shown
# T8 sequence: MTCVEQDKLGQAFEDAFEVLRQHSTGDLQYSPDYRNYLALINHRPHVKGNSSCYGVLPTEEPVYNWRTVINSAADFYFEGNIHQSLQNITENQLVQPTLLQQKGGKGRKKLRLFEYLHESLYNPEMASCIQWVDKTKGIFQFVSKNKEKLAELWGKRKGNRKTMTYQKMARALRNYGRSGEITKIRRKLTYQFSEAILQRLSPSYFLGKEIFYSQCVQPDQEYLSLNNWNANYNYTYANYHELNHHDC
# How it was run: as §1
# ELF4 = ELF4 (Homo sapiens, UniProt Q99607 1-663); settings: protein: recombinant; tags: N-terminal GST; dsDNA, one strand shown
# How it was run: as §1
# ELK4 = target: T9, ELK4 (Homo sapiens, UniProt P28324-2 1-405); settings: protein: recombinant; tags: N-terminal GST; dsDNA, one strand shown
# T9 sequence: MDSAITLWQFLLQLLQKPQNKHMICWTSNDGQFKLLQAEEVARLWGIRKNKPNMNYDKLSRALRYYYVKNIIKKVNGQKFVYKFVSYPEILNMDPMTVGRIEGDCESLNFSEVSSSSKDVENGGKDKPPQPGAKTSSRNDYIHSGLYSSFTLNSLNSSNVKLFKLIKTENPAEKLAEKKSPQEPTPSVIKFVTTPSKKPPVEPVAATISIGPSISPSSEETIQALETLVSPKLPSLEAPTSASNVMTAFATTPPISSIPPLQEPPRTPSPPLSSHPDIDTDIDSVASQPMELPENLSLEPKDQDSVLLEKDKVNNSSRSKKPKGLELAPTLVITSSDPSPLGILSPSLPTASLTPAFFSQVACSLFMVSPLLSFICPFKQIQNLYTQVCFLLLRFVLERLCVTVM
# How it was run: as §1
# ETV2 = target: T10, ETV2 (Homo sapiens, UniProt O00321 1-342); settings: protein: recombinant; tags: N-terminal GST; dsDNA, one strand shown
# T10 sequence: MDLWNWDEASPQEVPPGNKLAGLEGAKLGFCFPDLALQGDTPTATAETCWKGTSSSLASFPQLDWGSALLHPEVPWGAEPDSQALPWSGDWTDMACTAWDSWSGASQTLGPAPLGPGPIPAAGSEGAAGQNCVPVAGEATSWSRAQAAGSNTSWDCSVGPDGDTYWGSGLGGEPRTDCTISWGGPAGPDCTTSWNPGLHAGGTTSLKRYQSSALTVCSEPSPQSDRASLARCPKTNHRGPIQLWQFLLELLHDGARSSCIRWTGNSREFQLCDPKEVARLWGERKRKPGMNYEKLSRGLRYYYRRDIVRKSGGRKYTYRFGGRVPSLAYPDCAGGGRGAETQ
# How it was run: as §1
# ELF3 = target: T11, ELF3 (Homo sapiens, UniProt P78545 1-371); settings: protein: recombinant; tags: N-terminal GST; dsDNA, one strand shown
# T11 sequence: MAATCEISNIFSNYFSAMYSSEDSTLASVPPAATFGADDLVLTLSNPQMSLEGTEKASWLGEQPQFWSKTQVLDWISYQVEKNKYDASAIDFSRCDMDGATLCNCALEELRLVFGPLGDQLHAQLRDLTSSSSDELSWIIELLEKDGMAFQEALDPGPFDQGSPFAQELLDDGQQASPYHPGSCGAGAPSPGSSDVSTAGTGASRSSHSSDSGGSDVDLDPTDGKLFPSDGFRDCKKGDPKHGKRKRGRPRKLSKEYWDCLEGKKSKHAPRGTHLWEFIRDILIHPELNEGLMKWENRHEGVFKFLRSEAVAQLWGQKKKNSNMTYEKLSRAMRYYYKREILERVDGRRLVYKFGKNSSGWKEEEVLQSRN
# How it was run: as §1
# CRX = CRX (Homo sapiens, UniProt O43186 1-299); settings: protein: recombinant; tags: N-terminal GST; dsDNA, one strand shown
# How it was run: as §1
# ETV1 = ETV1 (Homo sapiens, UniProt P50549 1-477); settings: protein: recombinant; tags: N-terminal GST; dsDNA, one strand shown
# How it was run: as §1
# Chain of ETV1 (P50549 whole entry): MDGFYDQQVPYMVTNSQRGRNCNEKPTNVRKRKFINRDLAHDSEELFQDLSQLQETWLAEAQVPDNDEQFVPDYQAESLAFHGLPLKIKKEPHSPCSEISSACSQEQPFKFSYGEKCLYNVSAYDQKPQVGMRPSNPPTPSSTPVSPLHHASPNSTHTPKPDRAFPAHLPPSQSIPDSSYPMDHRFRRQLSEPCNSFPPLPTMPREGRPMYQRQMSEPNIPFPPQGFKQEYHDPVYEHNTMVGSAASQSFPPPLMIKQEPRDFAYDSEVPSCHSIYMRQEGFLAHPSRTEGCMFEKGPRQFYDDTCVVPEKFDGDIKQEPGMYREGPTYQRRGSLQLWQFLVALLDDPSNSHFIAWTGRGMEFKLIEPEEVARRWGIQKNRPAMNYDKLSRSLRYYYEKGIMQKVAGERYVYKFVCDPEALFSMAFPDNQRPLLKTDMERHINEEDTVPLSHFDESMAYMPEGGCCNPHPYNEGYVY
# Chain of SPIB (Q01892 whole entry): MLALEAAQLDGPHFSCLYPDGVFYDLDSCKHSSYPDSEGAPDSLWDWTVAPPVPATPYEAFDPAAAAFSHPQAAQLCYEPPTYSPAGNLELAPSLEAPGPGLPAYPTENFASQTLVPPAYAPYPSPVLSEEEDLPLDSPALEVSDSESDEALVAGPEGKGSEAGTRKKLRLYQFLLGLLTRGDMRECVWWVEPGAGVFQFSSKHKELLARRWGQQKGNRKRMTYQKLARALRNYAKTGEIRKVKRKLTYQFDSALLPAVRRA
# Chain of ELF1 (P32519 whole entry): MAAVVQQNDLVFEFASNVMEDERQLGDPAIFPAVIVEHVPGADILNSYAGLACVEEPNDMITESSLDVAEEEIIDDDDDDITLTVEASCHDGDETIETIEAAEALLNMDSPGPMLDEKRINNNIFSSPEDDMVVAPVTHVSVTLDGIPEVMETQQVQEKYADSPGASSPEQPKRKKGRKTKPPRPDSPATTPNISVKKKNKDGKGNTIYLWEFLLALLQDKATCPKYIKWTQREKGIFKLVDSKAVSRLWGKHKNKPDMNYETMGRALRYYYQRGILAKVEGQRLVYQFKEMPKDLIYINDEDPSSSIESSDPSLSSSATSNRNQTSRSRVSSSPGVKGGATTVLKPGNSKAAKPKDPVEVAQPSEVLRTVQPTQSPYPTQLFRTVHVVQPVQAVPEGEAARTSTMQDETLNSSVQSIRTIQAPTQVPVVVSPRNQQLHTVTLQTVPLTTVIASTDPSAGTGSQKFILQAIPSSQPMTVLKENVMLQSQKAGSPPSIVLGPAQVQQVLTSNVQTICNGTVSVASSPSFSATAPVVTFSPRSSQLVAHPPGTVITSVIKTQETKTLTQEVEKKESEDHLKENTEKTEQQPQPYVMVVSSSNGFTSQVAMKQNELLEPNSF
# Chain of CRX (O43186 whole entry): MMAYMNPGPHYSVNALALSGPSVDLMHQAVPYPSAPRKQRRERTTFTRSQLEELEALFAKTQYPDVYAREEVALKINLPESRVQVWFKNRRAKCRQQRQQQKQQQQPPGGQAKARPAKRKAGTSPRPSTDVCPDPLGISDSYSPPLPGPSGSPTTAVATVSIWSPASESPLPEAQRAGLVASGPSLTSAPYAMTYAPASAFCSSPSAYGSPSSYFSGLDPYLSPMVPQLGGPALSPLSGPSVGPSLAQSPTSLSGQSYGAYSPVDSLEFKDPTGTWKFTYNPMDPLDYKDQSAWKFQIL
# Chain of HSF1 (Q00613 whole entry): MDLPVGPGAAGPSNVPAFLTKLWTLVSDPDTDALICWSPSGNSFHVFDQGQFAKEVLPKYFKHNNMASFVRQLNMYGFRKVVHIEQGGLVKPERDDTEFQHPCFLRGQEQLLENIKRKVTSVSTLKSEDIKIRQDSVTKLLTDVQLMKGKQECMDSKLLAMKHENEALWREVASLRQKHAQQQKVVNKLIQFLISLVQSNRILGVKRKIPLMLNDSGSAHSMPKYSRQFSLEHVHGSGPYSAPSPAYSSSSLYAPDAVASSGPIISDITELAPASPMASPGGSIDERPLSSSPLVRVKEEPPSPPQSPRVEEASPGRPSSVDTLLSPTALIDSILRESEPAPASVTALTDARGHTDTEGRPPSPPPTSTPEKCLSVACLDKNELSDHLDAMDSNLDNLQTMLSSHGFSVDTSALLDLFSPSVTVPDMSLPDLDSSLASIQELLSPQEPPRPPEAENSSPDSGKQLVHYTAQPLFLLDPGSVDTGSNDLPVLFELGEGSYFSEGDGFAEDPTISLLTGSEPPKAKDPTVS
# Chain of ELF4 (Q99607 whole entry): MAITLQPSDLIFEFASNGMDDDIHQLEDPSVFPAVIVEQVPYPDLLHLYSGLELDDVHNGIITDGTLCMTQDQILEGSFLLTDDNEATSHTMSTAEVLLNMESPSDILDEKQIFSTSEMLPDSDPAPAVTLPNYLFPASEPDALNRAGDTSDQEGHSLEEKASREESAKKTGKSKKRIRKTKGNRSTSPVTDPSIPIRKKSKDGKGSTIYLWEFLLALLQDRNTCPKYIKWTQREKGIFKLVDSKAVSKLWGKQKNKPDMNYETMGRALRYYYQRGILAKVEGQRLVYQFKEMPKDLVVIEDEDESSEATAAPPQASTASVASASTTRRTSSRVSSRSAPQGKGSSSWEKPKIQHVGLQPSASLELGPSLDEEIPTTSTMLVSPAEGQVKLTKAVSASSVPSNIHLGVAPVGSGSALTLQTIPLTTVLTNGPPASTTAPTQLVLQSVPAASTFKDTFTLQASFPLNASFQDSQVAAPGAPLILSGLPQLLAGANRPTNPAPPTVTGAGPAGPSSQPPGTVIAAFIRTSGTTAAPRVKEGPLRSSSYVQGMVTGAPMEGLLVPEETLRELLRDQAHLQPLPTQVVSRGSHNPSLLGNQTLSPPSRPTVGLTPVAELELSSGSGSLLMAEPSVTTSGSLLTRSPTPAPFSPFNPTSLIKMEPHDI
# Chain of ETV5 (P41161 whole entry): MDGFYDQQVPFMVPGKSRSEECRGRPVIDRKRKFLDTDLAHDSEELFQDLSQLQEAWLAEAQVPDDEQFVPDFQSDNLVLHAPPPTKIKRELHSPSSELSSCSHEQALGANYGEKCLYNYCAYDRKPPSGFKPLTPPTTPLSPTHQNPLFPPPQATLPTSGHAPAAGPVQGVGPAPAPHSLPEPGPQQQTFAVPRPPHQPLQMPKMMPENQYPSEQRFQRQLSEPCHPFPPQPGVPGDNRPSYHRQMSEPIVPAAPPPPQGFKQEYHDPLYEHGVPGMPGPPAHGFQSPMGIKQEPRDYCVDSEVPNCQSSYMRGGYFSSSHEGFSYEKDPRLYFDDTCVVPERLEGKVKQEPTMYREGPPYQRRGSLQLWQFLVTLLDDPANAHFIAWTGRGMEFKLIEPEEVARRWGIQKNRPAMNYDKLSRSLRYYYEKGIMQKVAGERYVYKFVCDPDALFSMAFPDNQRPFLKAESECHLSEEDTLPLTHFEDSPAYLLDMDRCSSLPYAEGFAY
sequence,measurement,setting,value
CTGCGC,binding signal,FLI1,"1.18 fold enrichment (6-mer frequency, TF over GST control)"
same,binding signal,ELK1,"1.4 fold enrichment (6-mer frequency, TF over GST control)"
same,binding signal,GABPA,"1.34 fold enrichment (6-mer frequency, TF over GST control)"
same,binding signal,ERG,"1.37 fold enrichment (6-mer frequency, TF over GST control)"
same,binding signal,ELF1,"1.45 fold enrichment (6-mer frequency, TF over GST control)"
same,binding signal,EHF,"1.4 fold enrichment (6-mer frequency, TF over GST control)"
same,binding signal,SPI1,"1.31 fold enrichment (6-mer frequency, TF over GST control)"
same,binding signal,SPIB,"1.34 fold enrichment (6-mer frequency, TF over GST control)"
same,binding signal,ELK3,"1.22 fold enrichment (6-mer frequency, TF over GST control)"
same,binding signal,FEV,"1.38 fold enrichment (6-mer frequency, TF over GST control)"
same,binding signal,ETV5,"1.34 fold enrichment (6-mer frequency, TF over GST control)"
same,binding signal,HSF1,"1.1 fold enrichment (6-mer frequency, TF over GST control)"
same,binding signal,SPIC,"1.22 fold enrichment (6-mer frequency, TF over GST control)"
same,binding signal,ELF4,"1.32 fold enrichment (6-mer frequency, TF over GST control)"
same,binding signal,ELK4,"1.2 fold enrichment (6-mer frequency, TF over GST control)"
same,binding signal,ETV2,"1.46 fold enrichment (6-mer frequency, TF over GST control)"
same,binding signal,ELF3,"1.27 fold enrichment (6-mer frequency, TF over GST control)"
same,binding signal,CRX,"1.11 fold enrichment (6-mer frequency, TF over GST control)"
same,binding signal,ETV1,"1.58 fold enrichment (6-mer frequency, TF over GST control)"

# Reference: PMC7862700, “An all-to-all approach to the identification of sequence-specific readers for epigenetic DNA modifications on cytosine”
